Results filed as inconclusive are left out. Calls of active or inactive are those of the source. The calls were made as follows, unless noted: active = hit-call score of the fitted dose curve at least 0.9, where 1 is the maximum; inconclusive = response in the unintended direction; inactive = score below 0.9.
molecular target: Steroid hormone receptor ERR1 (Homo sapiens) (UniProt P11474); experiment: ATG_ERRa_TRANS: Attagene TRANS-FACTORIAL HepG2 Assay for human Estrogen-Related Receptor alpha (ERRa) (AID 2282971); conditions: HepG2 Attagene TRANS reporter, ERRa transactivation
Sequence (P11474 whole entry, looked up, the tested form may be a part): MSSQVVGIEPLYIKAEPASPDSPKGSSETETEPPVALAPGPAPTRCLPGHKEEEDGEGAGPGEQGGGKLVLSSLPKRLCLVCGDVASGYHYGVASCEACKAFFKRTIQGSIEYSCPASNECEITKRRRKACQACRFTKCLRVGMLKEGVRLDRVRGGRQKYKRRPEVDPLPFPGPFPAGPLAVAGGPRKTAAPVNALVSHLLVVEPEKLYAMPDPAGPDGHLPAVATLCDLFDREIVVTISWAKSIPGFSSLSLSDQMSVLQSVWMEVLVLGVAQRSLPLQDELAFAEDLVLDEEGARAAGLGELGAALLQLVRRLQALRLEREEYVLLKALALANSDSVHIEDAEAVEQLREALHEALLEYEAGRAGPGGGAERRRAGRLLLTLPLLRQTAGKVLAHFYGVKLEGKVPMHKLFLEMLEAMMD
Outline: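 HepG2 cells transiently transfected with GAL4-UAS reporter units and chimeric NR-Gal4 constructs; after 24 hour compound incubation, reporter mRNA quantified by RT-PCR, fluorescent labelling and capillary electrophoresis, gain of signal versus DMSO.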

| Structure (SMILES) | outcome |
| --- | --- |
| Cc1ccc2c(c1N)C(=O)c1ccccc1C2=O | inactive |
| OCC(F)(F)OC(F)(F)C(F)(F)OC(F)(F)C(F)(F)OC(F)(F)F | inactive |
| C=CC(=O)OCC(F)(F)C(F)F | inactive |
| O=[N+]([O-])c1ccc(Cl)c(Cl)c1 | inactive |
| CCOC(=O)c1ccccc1C(=O)OCC | inactive |
| c1ccc2c(c1)Nc1ccccc1S2 | inactive |
| Cc1ccc(C(=O)Cl)cc1 | inactive |
| O=P1(N(CCCl)CCCl)NCCCO1 (stereo not drawn) | inactive |
| Cc1c([N+](=O)[O-])cc2c(c1[N+](=O)[O-])C(C)(C)CC2(C)C | inactive |

molecular target: X-box-binding protein 1 (Homo sapiens) (UniProt P17861); experiment: ATG_Xbp1_CIS: Attagene CIS-FACTORIAL HepG2 Assay for human X-box Binding Protein 1 (XBP1) (AID 2282972; active = hit-call score of the fitted dose curve at least 0.9, where 1 is the maximum; inactive = score below 0.9); conditions: HepG2 XBP1 cis-element reporter, Attagene multiplex; actives raise or lower the signal
Sequence (P17861 whole entry, looked up): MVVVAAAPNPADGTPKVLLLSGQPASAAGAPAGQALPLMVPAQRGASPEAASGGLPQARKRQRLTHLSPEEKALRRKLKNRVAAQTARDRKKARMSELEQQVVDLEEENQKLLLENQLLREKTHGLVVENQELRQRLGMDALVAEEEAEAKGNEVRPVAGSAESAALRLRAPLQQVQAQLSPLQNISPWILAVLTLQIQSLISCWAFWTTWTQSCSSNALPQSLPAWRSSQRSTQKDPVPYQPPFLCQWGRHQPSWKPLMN
Outline: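 Changes in reporter transcript abundance, read by RT-PCR and capillary electrophoresis, reflect endogenous transcription factor activity. Transfected HepG2 cells received compound for 24 hours; DMSO defined baseline for bidirectional analysis.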

| Structure (SMILES) | outcome | AC50 |
| --- | --- | --- |
| N#Cc1c(-c2ccc(Cl)cc2)[nH]c(C(F)(F)F)c1Br | inactive | – |
| Cc1ccc2c(c1N)C(=O)c1ccccc1C2=O | inactive | – |
| OCC(F)(F)OC(F)(F)C(F)(F)OC(F)(F)C(F)(F)OC(F)(F)F | inactive | – |
| CCN(CC)c1ccccc1 | inactive | – |
| Cc1cccc(N)c1 | inactive | – |
| CCC1(c2ccccc2)C(=O)N=C(O)NC1=O (stereo not drawn) | inactive | – |
| O=C(O)CF | inactive | – |
| O=[N+]([O-])c1ccccc1 | inactive | – |
| CC(C)(C)c1ccc(O)cc1 | – | 171 µM (active) |
| CC(C)CBr | inactive | – |
| CCCCC(CC)COC(=O)c1c(Br)c(Br)c(Br)c(Br)c1C(=O)OCC(CC)CCCC (stereo not drawn) | inactive | – |
| C=CC(=O)OCC(F)(F)C(F)F | inactive | – |
| O=[N+]([O-])c1ccc(Cl)c(Cl)c1 | inactive | – |
| O=[N+]([O-])c1cc(Cl)ccc1Cl | inactive | – |
| O=S(=O)(c1ccc(O)cc1)c1ccc(O)cc1 | inactive | – |
| CCOC(=O)c1ccccc1N | inactive | – |
| O=C(O)C(Cl)Cl | inactive | – |
| Cc1ccc(N)cc1N | inactive | – |
| OCC(F)(F)OC(F)(F)C(F)(F)OC(F)(F)CO | inactive | – |
| Nc1ccc(Cl)cc1 | inactive | – |

| Structure (SMILES) | outcome | AC50 |
| --- | --- | --- |
| c1cc2c3c(cccc3c1)CC2 | inactive | – |
| OCC1CO1 (stereo not drawn) | inactive | – |
| Cn1[nH]nnc1=S | inactive | – |
| O=C(O)C1C(C(=O)O)C2(Cl)C(Cl)=C(Cl)C1(Cl)C2(Cl)Cl (stereo not drawn) | inactive | – |
| CC(O)C#N (stereo not drawn) | inactive | – |
| Oc1ccc(I)cc1 | inactive | – |
| CCNc1nc(Cl)nc(NC(C)(C)C)n1 | inactive | – |
| CCOC(=O)c1ccccc1C(=O)OCC | inactive | – |
| Cc1ccc([N+](=O)[O-])cc1C | inactive | – |
| Cc1ccc(O)cc1C | inactive | – |
| c1ccc2c(c1)Nc1ccccc1S2 | inactive | – |
| Cc1ccc(C(=O)Cl)cc1 | inactive | – |
| COP(=O)(O)OC | inactive | – |
| CC(Cl)CN(C)C (stereo not drawn) | inactive | – |
| CCOS(=O)(=O)OCC | inactive | – |
| CC1=C(C(=O)Nc2ccccc2)S(=O)(=O)CCO1 | inactive | – |
| O=P1(N(CCCl)CCCl)NCCCO1 (stereo not drawn) | inactive | – |
| Cc1c([N+](=O)[O-])cc2c(c1[N+](=O)[O-])C(C)(C)CC2(C)C | inactive | – |
| Cc1cc(C)c(C(=O)P(=O)(c2ccccc2)c2ccccc2)c(C)c1 | – | 53.4 µM (active) |

molecular target: Androgen receptor (Homo sapiens) (UniProt P10275); experiment: ATG_AR_TRANS: Attagene TRANS-FACTORIAL HepG2 Assay for human Androgen Receptor (AR) (AID 2282973); conditions: HepG2 Attagene TRANS-FACTORIAL AR reporter transcription
Sequence (P10275 whole entry, looked up, the tested form may be a part): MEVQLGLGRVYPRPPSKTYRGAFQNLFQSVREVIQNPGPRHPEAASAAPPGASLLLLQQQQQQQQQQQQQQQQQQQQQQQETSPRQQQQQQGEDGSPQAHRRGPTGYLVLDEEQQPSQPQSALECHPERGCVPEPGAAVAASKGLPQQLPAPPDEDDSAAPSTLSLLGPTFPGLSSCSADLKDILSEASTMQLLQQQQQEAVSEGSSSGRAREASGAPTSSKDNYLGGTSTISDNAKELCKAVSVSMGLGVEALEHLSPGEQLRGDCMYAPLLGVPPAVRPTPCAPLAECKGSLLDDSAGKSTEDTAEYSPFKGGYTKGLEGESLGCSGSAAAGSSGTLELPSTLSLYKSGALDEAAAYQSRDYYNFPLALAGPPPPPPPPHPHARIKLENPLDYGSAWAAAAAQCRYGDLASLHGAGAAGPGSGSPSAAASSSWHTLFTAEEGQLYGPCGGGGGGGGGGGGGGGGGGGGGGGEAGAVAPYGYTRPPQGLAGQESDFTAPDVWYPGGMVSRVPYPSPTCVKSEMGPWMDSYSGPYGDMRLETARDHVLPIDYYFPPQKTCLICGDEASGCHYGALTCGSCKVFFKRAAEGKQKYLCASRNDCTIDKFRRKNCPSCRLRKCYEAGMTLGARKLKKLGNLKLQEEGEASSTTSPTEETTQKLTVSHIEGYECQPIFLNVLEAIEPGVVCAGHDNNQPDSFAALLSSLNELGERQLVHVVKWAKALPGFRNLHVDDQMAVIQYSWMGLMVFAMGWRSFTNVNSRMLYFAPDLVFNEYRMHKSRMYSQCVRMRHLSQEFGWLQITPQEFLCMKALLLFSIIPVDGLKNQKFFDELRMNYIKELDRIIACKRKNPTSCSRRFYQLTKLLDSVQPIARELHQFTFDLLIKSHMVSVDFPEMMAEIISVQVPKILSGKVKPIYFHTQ
Outline: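 HepG2 cells transiently transfected with AR-Gal4 chimera and GAL4-UAS reporter units; chemical exposure 24 h. Reporter mRNA quantified by RT-PCR with fluorescent labelling and capillary electrophoresis; gain-of-signal fitted against DMSO.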

| Structure (SMILES) | outcome |
| --- | --- |
| N#Cc1c(-c2ccc(Cl)cc2)[nH]c(C(F)(F)F)c1Br | inactive |
| OCC(F)(F)OC(F)(F)C(F)(F)OC(F)(F)C(F)(F)OC(F)(F)F | inactive |
| CCN(CC)c1ccccc1 | inactive |
| CC(C)CBr | inactive |
| C=CC(=O)OCC(F)(F)C(F)F | inactive |
| OCC(F)(F)OC(F)(F)C(F)(F)OC(F)(F)CO | inactive |
| CC(O)C#N (stereo not drawn) | inactive |
| CCNc1nc(Cl)nc(NC(C)(C)C)n1 | inactive |
| COP(=O)(O)OC | inactive |

system: not listed separately; experiment: ATG_M_19_TRANS: Attagene TRANS-FACTORIAL HepG2 Assay for M19 Transcription Factor (Internal Marker) (AID 2282974); conditions: HepG2 Attagene TRANS-FACTORIAL M19 internal marker reporter
Outline: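 Cells: human HepG2, transiently transfected with multiplexed reporter transcription units. Exposure: 24 h. Detection: RT-PCR of reporter mRNA with capillary electrophoresis. Analysis: gain-of-signal vs DMSO.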

| Structure (SMILES) | outcome |
| --- | --- |
| N#Cc1c(-c2ccc(Cl)cc2)[nH]c(C(F)(F)F)c1Br | inactive |
| Cc1ccc2c(c1N)C(=O)c1ccccc1C2=O | inactive |
| OCC(F)(F)OC(F)(F)C(F)(F)OC(F)(F)C(F)(F)OC(F)(F)F | inactive |
| CCN(CC)c1ccccc1 | inactive |
| O=C(O)CF | inactive |
| O=[N+]([O-])c1ccc(Cl)c(Cl)c1 | inactive |
| Nc1ccc(Cl)cc1 | inactive |
| c1cc2c3c(cccc3c1)CC2 | inactive |
| OCC1CO1 (stereo not drawn) | inactive |
| Cn1[nH]nnc1=S | inactive |
| Oc1ccc(I)cc1 | inactive |
| Cc1ccc([N+](=O)[O-])cc1C | inactive |
| Cc1ccc(O)cc1C | inactive |
| c1ccc2c(c1)Nc1ccccc1S2 | inactive |
| Cc1ccc(C(=O)Cl)cc1 | inactive |
| COP(=O)(O)OC | inactive |
| CC(Cl)CN(C)C (stereo not drawn) | inactive |

system: not listed separately; experiment: ATG_GAL4_TRANS: Attagene TRANS-FACTORIAL HepG2 Assay for GAL4 (Internal Marker) (AID 2282976); conditions: HepG2 Attagene TRANS GAL4 internal marker reporter
Outline: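 Background-control readout: GAL4-UAS reporter transcript in transiently transfected HepG2 cells after 24 h compound exposure. Measured by RT-PCR, 6-FAM primer extension, HpaI digest and capillary electrophoresis; gain-of-signal fit versus DMSO.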

| Structure (SMILES) | outcome |
| --- | --- |
| N#Cc1c(-c2ccc(Cl)cc2)[nH]c(C(F)(F)F)c1Br | inactive |
| OCC(F)(F)OC(F)(F)C(F)(F)OC(F)(F)C(F)(F)OC(F)(F)F | inactive |
| CCC1(c2ccccc2)C(=O)N=C(O)NC1=O (stereo not drawn) | inactive |
| O=C(O)CF | inactive |
| CC(C)CBr | inactive |
| C=CC(=O)OCC(F)(F)C(F)F | inactive |
| O=C(O)C(Cl)Cl | inactive |
| Cc1ccc(N)cc1N | inactive |
| Nc1ccc(Cl)cc1 | inactive |
| Cn1[nH]nnc1=S | inactive |
| CC(O)C#N (stereo not drawn) | inactive |
| CCNc1nc(Cl)nc(NC(C)(C)C)n1 | inactive |
| CCOC(=O)c1ccccc1C(=O)OCC | inactive |
| Cc1ccc([N+](=O)[O-])cc1C | inactive |
| Cc1ccc(O)cc1C | inactive |
| c1ccc2c(c1)Nc1ccccc1S2 | inactive |
| Cc1ccc(C(=O)Cl)cc1 | inactive |
| O=P1(N(CCCl)CCCl)NCCCO1 (stereo not drawn) | inactive |
| Cc1c([N+](=O)[O-])cc2c(c1[N+](=O)[O-])C(C)(C)CC2(C)C | inactive |
